From PubChem BioAssay (EPA / NIEHS)
The source made the active and inactive calls. How the source made its calls: active means hit-call score of the fitted dose curve at least 0.9, where 1 is the maximum; inactive means score below 0.9.

test: CCTE_Shafer_MEA_dev_inter_network_spike_interval_mean: CCTE's Neural Network Formation Assay for Mean Inter-network Spike Interval, Shafer Lab (AID 2284047);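 on AC50: potency for a decrease in mean inter-network spike interval below DMSO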
Description: CCTE_Shafer_MEA_dev assay is conducted using Axion Biosystems 48 well microelectrode array (MEA) plates and Maestro recording system. Each well of the MEA plate contains a grid of 16 microelectrodes embedded in the culture surface. Electrically active cells, such as neurons, can be cultured over the electrodes, and electrical activity in these cells can be recorded extracellularly. The spontaneous firing of neurons is captured from each electrode on a microsecond timescale providing both temporally and spatially precise data. […] The CCTE_Shafer_MEA_dev assay uses primary cultures of rat cortical neurons. Recordings are made on days post-plating 5, 7, 9 and 12. As these cultures mature over time, neural networks develop functional activity and form cohesive networks in which electrical activity can be highly coordinated. CCTE_Shafer_MEA_dev_inter_network_spike_interval_mean is 1 of 19 assay components of the CCTE_Shafer_MEA_dev assay. It measures the average time interval between network spikes (temporally-clustered groups of actional potential firing across multiple electrodes) as the average time between peaks of consecutive network spikes during a recording in a microelectrode array (MEA) using Axion Biosystems Maestro 768 channel amplifier with the AxIS adaptive spike detector. To collapse across multiple recordings made on days post-plating 5, 7, 9 and 12, the trapezoidal area-under-the-curve of the component is calculated.Data from the assay component CCTE_Shafer_MEA_dev_inter_network_spike_interval_mean was analyzed into 1 assay endpoint. This assay endpoint, CCTE_Shafer_MEA_dev_inter_network_spike_interval_mean, was analyzed in the negative analysis fitting direction relative to DMSO as the negative control and baseline of activity. Using a type of functional reporter, gain or loss-of-signal activity can be used to understand electrical activity.
On the day prior to culture, each well was coated thoroughly with 150 uL of 0.05% polyethyleneimine (PEI, Sigma Cat P3143) in 50 mM HEPES (Sigma Cat H7523) at a pH of 8. The plate was incubated at 37C for one hour. PEI was rinsed out with 500 uL of sterile water three times. Plates were stored at 4C until the day of culture. This culture was plated at a seeding density of 1.5 x 10^5 cells/well on a 48-well MEA plate, prepared as described above. Cells were administered via a 25 uL media/laminin ([…]; Sigma Cat L2020-1MG) drop directly onto the microelectrode array, as adding the cells with the laminin results in better attachment than pre-coating with laminin. After 2 hours, an additional 475 uL of cortical media was added and the cells returned to the incubator. Exposure starts at day 0 of plating and is continued over twelve days of network development until the experiment is terminated. Cells are fed with fresh medium on DIV 5 and 9, following the recordings on those days. The entire volume of media in the well is exchanged and any vehicle or compound treatment is renewed. Complete details are found in OP-NHEERL/ISTD/SBB/TJS/2015-03-r0 (available on request, email shafer.tim@epa.gov). Measurement of the electrical activity is non-invasive, and recordings can be made from the same plate over multiple different days of the culture. In cortical neurons, this allows for the measurement of extracellular action potentials over the period during which networks form in the MEA plate.

Row | Compound | outcome | AC50
1 | O=C(O)C(F)(F)OC(F)(F)C(F)(F)OC(F)(F)C(=O)O | inactive | 
2 | CO/N=C(/C(=O)OC)c1ccccc1COc1ccccc1C |  | 712 nM (active)
3 | O=P(Oc1ccccc1)(Oc1ccccc1)Oc1ccccc1 | inactive | 
4 | CCOc1ccc(C(C)(C)COCc2cccc(Oc3ccccc3)c2)cc1 | inactive | 
5 | c1ccc(OP(Oc2ccccc2)Oc2ccccc2)cc1 | inactive | 
6 | CC(C)(C)c1ccccc1OP(=O)(Oc1ccccc1)Oc1ccccc1 | inactive | 
7 | CCCCC(CC)COC(=O)c1c(Br)c(Br)c(Br)c(Br)c1C(=O)OCC(CC)CCCC (centres undefined) | inactive | 
8 | O=S(=O)(c1ccc(O)cc1)c1ccc(O)cc1 | inactive | 
9 | CCOP(=S)(OCC)SCSCC | inactive | 
10 | O=C(O)C(F)(F)OC(F)(F)C(F)(F)OC(F)(F)F | inactive | 
11 | ClC1=C(Cl)C2(Cl)C3C(Cl)C(Cl)CC3C1(Cl)C2(Cl)Cl (centres undefined) | inactive | 
12 | CCC1(c2ccccc2)C(=O)N=C(O)NC1=O (centres undefined) | inactive | 
13 | O=C(O)C1C(C(=O)O)C2(Cl)C(Cl)=C(Cl)C1(Cl)C2(Cl)Cl (centres undefined) | inactive | 
14 | CC(O)C(F)(F)C(F)(F)F (centres undefined) | inactive | 
15 | OCC(F)(F)OC(F)(F)C(F)(F)OC(F)(F)C(F)(F)OC(F)(F)CO | inactive | 
16 | OCC(F)(F)OC(F)(F)C(F)(F)OC(F)(F)CO | inactive | 
17 | C=CC(=O)OCC(F)(F)C(F)F | inactive | 
18 | O=C(O)C(F)(OC(F)(F)C(F)(F)C(F)(F)F)C(F)(F)F (centres undefined) | inactive | 
19 | O=C(O)C=CC(F)(C(F)(F)F)C(F)(F)F | inactive | 
20 | O=C(O)C(F)(F)C(F)(F)C(=O)O | inactive | 
21 | CCCCC(CC)COP(=O)(Oc1ccccc1)Oc1ccccc1 (centres undefined) | inactive | 
22 | OCC(F)(F)OC(F)(F)C(F)(F)OC(F)(F)C(F)(F)OC(F)(F)F | inactive | 
23 | c1cc2c3c(cccc3c1)CC2 | inactive | 
24 | O=P1(N(CCCl)CCCl)NCCCO1 (centres undefined) | inactive | 
